# About 410 targets per protein were measured; listed, in parts, are those with the strongest signals and a random draw of the rest.
# B1: Pwp7 (Candida glabrata) (protein)
# chain: MGSSHHHHHHSSGLVPRGSHMASKNPVDFPNLCQYPNLDGAVAGFDTEIYNADPSILINFSLWPILQFPKEWHKTIGRAITTQTNFKLPASDTTLFGVSIPTQNILIEFRGYFIPPKSGTYTFALYLTDDGSAMFLGNDAAFPCGNITSWSNPTNDQVSVSDYDPKKKTLTVYMVAGVAYPLRIAYYNREKGGSLTASFVDPDGLTHSDWNGYIWTLPSCDNCKYS
# Experiments:
# Experiment in all cases: glycan array binding signal (z-score within array); higher = stronger binding
# Settings in all cases: glycan notation: IUPAC condensed, linker removed
# [1] = molecular target: Fuc(a1-2)Gal(b1-3)GalNAc(b1-3)Gal
# How it was run: (§1)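 The Consortium for Functional Glycomics database supplied 3228 glycan arrays, of which those lacking an available protein sequence were dropped. The binding signal, a within-array Z-score, was averaged across arrays of the same protein sequence and across linkers. Negative scores can be read as non-binding.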
# [2] = molecular target: Fuc(a1-2)Gal(b1-3)[Fuc(a1-4)]GlcNAc
# How it was run: as §1
# [3] = molecular target: Fuc(a1-2)Gal(b1-4)Glc
# How it was run: as §1
# [4] = molecular target: Fuc(a1-2)Gal(b1-4)GlcNAc(b1-3)Gal(b1-4)GlcNAc(b1-3)Gal(b1-4)GlcNAc
# How it was run: as §1
# [5] = molecular target: Fuc(a1-2)[Gal(a1-3)]Gal(b1-3)GlcNAc(b1-6)GalNAc
# How it was run: as §1
# [6] = molecular target: Fuc(a1-3)[Gal(b1-4)]Glc6S
# How it was run: as §1
# [7] = molecular target: Fuc(a1-3)[Gal(b1-4)]GlcNAc(b1-2)Man(a1-3)[Fuc(a1-3)[Gal(b1-4)]GlcNAc(b1-2)Man(a1-6)]Man(b1-4)GlcNAc(b1-4)[Fuc(a1-6)]GlcNAc
# How it was run: as §1
# [8] = molecular target: Fuc(a1-3)[Gal(b1-4)]GlcNAc(b1-6)GalNAc
# How it was run: as §1
# [9] = molecular target: Gal(b1-3)Gal(b1-4)GlcNAc
# How it was run: as §1
# [10] = molecular target: Gal(b1-4)GlcNAc(b1-2)Man(a1-6)Man(b1-4)GlcNAc(b1-4)GlcNAc
# How it was run: as §1
# [11] = molecular target: Gal(b1-4)GlcNAc(b1-3)Gal(b1-4)GlcNAc(b1-2)[Gal(b1-4)GlcNAc(b1-3)Gal(b1-4)GlcNAc(b1-6)]Man(a1-6)[Gal(b1-4)GlcNAc(b1-3)Gal(b1-4)GlcNAc(b1-2)Man(a1-3)]Man(b1-4)GlcNAc(b1-4)GlcNAc
# How it was run: as §1
# [12] = molecular target: Gal(b1-4)GlcNAc(b1-3)Gal(b1-4)GlcNAc(b1-2)[Gal(b1-4)GlcNAc(b1-3)Gal(b1-4)GlcNAc(b1-6)]Man(a1-6)[Gal(b1-4)GlcNAc(b1-3)Gal(b1-4)GlcNAc(b1-2)Man(a1-3)]Man(b1-4)GlcNAc(b1-4)[Fuc(a1-6)]GlcNAc
# How it was run: as §1
# [13] = molecular target: Gal(b1-4)GlcNAc(b1-3)Gal(b1-4)GlcNAc(b1-3)Gal(b1-4)GlcNAc(b1-3)Gal(b1-4)GlcNAc(b1-3)Gal(b1-4)GlcNAc(b1-2)Man(a1-3)[Gal(b1-4)GlcNAc(b1-3)Gal(b1-4)GlcNAc(b1-3)Gal(b1-4)GlcNAc(b1-3)Gal(b1-4)GlcNAc(b1-3)Gal(b1-4)GlcNAc(b1-2)Man(a1-6)]Man(b1-4)GlcNAc(b1-4)[Fuc(a1-6)]GlcNAc
# How it was run: as §1
# [14] = molecular target: Gal(b1-4)GlcNAc(b1-3)Gal(b1-4)GlcNAc(b1-3)[Gal(b1-4)GlcNAc(b1-3)Gal(b1-4)GlcNAc(b1-6)]GalNAc
# How it was run: as §1
# [15] = molecular target: Gal3S(b1-4)[Fuc(a1-3)]GlcNAc6S
# How it was run: as §1
# [16] = molecular target: GalNAc(b1-4)GlcNAc(b1-2)Man(a1-3)[GalNAc(b1-4)GlcNAc(b1-2)Man(a1-6)]Man(b1-4)GlcNAc(b1-4)GlcNAc
# How it was run: as §1
# [17] = molecular target: GalNAc(b1-4)GlcNAc(b1-3)GalNAc(b1-4)GlcNAc
# How it was run: as §1
# [18] = molecular target: Glc(a1-6)Glc(a1-6)Glc(a1-6)Glc
# How it was run: as §1
# [19] = molecular target: GlcNAc(b1-3)Gal(b1-4)GlcNAc(b1-3)Gal(b1-4)GlcNAc(b1-3)Gal(b1-4)GlcNAc(b1-3)Gal(b1-4)GlcNAc(b1-2)Man(a1-3)[GlcNAc(b1-3)Gal(b1-4)GlcNAc(b1-3)Gal(b1-4)GlcNAc(b1-3)Gal(b1-4)GlcNAc(b1-3)Gal(b1-4)GlcNAc(b1-2)Man(a1-6)]Man(b1-4)GlcNAc(b1-4)[Fuc(a1-6)]GlcNAc
# How it was run: as §1
# [20] = molecular target: GlcNAc(b1-3)Gal(b1-4)GlcNAc(b1-3)GalNAc
# How it was run: as §1
# [21] = molecular target: GlcNAc(b1-3)GalNAc
# How it was run: as §1
# [22] = molecular target: GlcNAc(b1-3)Man
# How it was run: as §1
# [23] = molecular target: GlcNAc(b1-3)[GlcNAc(b1-4)][GlcNAc(b1-6)]GlcNAc
# How it was run: as §1
# [24] = molecular target: Kdn(a2-6)Gal(b1-4)GlcNAc
# How it was run: as §1
# [25] = molecular target: Man(a1-2)Man(a1-6)[Man(a1-3)]Man(a1-6)[Man(a1-2)Man(a1-2)Man(a1-3)]Man
# How it was run: as §1
# [26] = molecular target: Man(a1-2)Man(a1-6)[Man(a1-3)]Man(a1-6)[Man(a1-2)Man(a1-2)Man(a1-3)]Man(b1-4)GlcNAc(b1-4)GlcNAc
# How it was run: as §1
# [27] = molecular target: Man(a1-3)[Man(a1-6)]Man(a1-6)[Man(a1-2)Man(a1-3)]Man(b1-4)GlcNAc(b1-4)GlcNAc
# How it was run: as §1
# [28] = molecular target: Man(a1-3)[Man(a1-6)]Man(a1-6)[Man(a1-3)]Man
# How it was run: as §1
# [29] = molecular target: Neu5Ac(a2-3)Gal(b1-3)GlcNAc
# How it was run: as §1
# [30] = molecular target: Neu5Ac(a2-3)Gal(b1-3)GlcNAc(b1-2)Man
# How it was run: as §1
# [31] = molecular target: Neu5Ac(a2-3)Gal(b1-4)GlcNAc(b1-2)Man(a1-3)[Neu5Ac(a2-3)Gal(b1-4)GlcNAc(b1-2)Man(a1-6)]Man(b1-4)GlcNAc(b1-4)GlcNAc
# How it was run: as §1
# [32] = molecular target: Neu5Ac(a2-3)Gal(b1-4)GlcNAc(b1-2)[Neu5Ac(a2-3)Gal(b1-4)GlcNAc(b1-6)]Man(a1-6)[Neu5Ac(a2-3)Gal(b1-4)GlcNAc(b1-2)Man(a1-3)][GlcNAc(b1-4)]Man(b1-4)GlcNAc(b1-4)GlcNAc
# How it was run: as §1
# [33] = molecular target: Neu5Ac(a2-3)Gal(b1-4)GlcNAc(b1-3)GalNAc
# How it was run: as §1
# [34] = molecular target: Neu5Ac(a2-3)Gal(b1-4)GlcNAc(b1-3)[Neu5Ac(a2-3)Gal(b1-4)GlcNAc(b1-6)]GalNAc
# How it was run: as §1
# [35] = molecular target: Neu5Ac(a2-3)Gal(b1-4)GlcNAc(b1-6)[Gal(b1-3)]GalNAc
# How it was run: as §1
# [36] = molecular target: Neu5Ac(a2-3)Gal(b1-4)[Fuc(a1-3)]GlcNAc(b1-3)Gal
# How it was run: as §1
# [37] = molecular target: Neu5Ac(a2-6)Gal(b1-4)GlcNAc(b1-2)Man(a1-3)[Neu5Ac(a2-6)Gal(b1-4)GlcNAc(b1-2)Man(a1-6)]Man(b1-4)GlcNAc(b1-4)GlcNAc
# How it was run: as §1
# [38] = molecular target: Neu5Ac(a2-6)Gal(b1-4)GlcNAc(b1-3)Gal(b1-4)GlcNAc(b1-3)Gal(b1-4)GlcNAc(b1-2)Man(a1-3)[Neu5Ac(a2-6)Gal(b1-4)GlcNAc(b1-3)Gal(b1-4)GlcNAc(b1-3)Gal(b1-4)GlcNAc(b1-2)Man(a1-6)]GalNAc
# How it was run: as §1
# [39] = molecular target: Neu5Ac(a2-6)Gal(b1-4)GlcNAc(b1-3)Gal(b1-4)GlcNAc(b1-3)GalNAc
# How it was run: as §1
# [40] = molecular target: Neu5Ac(a2-6)Gal(b1-4)GlcNAc(b1-3)Gal(b1-4)[Fuc(a1-3)]GlcNAc(b1-3)Gal(b1-4)[Fuc(a1-3)]GlcNAc
# How it was run: as §1
# [41] = molecular target: Neu5Ac(b2-6)GalNAc
# How it was run: as §1
# [42] = molecular target: Neu5Gc(a2-8)Neu5Gc(a2-3)Gal(b1-4)GlcNAc
# How it was run: as §1
binder,measurement,setting,value
B1,glycan array binding signal (z-score),[1],-0.017
same,glycan array binding signal (z-score),[2],-0.614
same,glycan array binding signal (z-score),[3],-0.416
same,glycan array binding signal (z-score),[4],-0.218
same,glycan array binding signal (z-score),[5],0.673
same,glycan array binding signal (z-score),[6],2.63
same,glycan array binding signal (z-score),[7],-0.531
same,glycan array binding signal (z-score),[8],-0.313
same,glycan array binding signal (z-score),[9],-0.059
same,glycan array binding signal (z-score),[10],0.711
same,glycan array binding signal (z-score),[11],4.75
same,glycan array binding signal (z-score),[12],0.752
same,glycan array binding signal (z-score),[13],2.19
same,glycan array binding signal (z-score),[14],2.23
same,glycan array binding signal (z-score),[15],-0.723
same,glycan array binding signal (z-score),[16],2.13
same,glycan array binding signal (z-score),[17],-0.44
same,glycan array binding signal (z-score),[18],1.4
same,glycan array binding signal (z-score),[19],2.91
same,glycan array binding signal (z-score),[20],2.79
same,glycan array binding signal (z-score),[21],-0.079
same,glycan array binding signal (z-score),[22],-0.272
same,glycan array binding signal (z-score),[23],-1.58
same,glycan array binding signal (z-score),[24],-0.857
same,glycan array binding signal (z-score),[25],-0.467
same,glycan array binding signal (z-score),[26],-0.429
same,glycan array binding signal (z-score),[27],-0.076
same,glycan array binding signal (z-score),[28],2.11
same,glycan array binding signal (z-score),[29],-0.487
same,glycan array binding signal (z-score),[30],0.574
same,glycan array binding signal (z-score),[31],0.472
same,glycan array binding signal (z-score),[32],10.8
same,glycan array binding signal (z-score),[33],-0.11
same,glycan array binding signal (z-score),[34],2.25
same,glycan array binding signal (z-score),[35],-0.55
same,glycan array binding signal (z-score),[36],-0.216
same,glycan array binding signal (z-score),[37],0.696
same,glycan array binding signal (z-score),[38],3.78
same,glycan array binding signal (z-score),[39],0.805
same,glycan array binding signal (z-score),[40],-0.43
same,glycan array binding signal (z-score),[41],-0.387
same,glycan array binding signal (z-score),[42],-0.224
